# The supplement of paper PMC8728848
# The full list was thinned out, with the strongest signals kept by preference.
# Assays:
# Experiment in all cases: glycan array binding signal (z-score within array); higher = stronger binding
# [1] = biological target: Fuc(a1-2)Gal(b1-3)[Fuc(a1-4)]GlcNAc(b1-2)Man(a1-3)[Fuc(a1-2)Gal(b1-3)[Fuc(a1-4)]GlcNAc(b1-2)Man(a1-6)]Man(b1-4)GlcNAc(b1-4)GlcNAc; conditions: glycan notation: IUPAC condensed, linker removed
# Outline: (§1)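 The binding signal is a Z-score computed within each array. Data were drawn from 3228 arrays in the Consortium for Functional Glycomics database, restricted to those with a known protein sequence. Scores were averaged over arrays of the same protein sequence at different concentrations or buffers, and over linkers, and negative values can be taken as non-binding.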
# [2] = biological target: Fuc(a1-2)[Gal(a1-3)]Gal(b1-4)GlcNAc; conditions: glycan notation: IUPAC condensed, linker removed
# Outline: as §1
# [3] = biological target: Fuc(a1-2)[GalNAc(a1-3)]Gal(b1-3)GalNAc(a1-3)[Fuc(a1-2)]Gal(b1-4)GlcNAc; conditions: glycan notation: IUPAC condensed, linker removed
# Outline: as §1
# [4] = biological target: Fuc(a1-3)[Gal(b1-4)]GlcNAc(b1-6)[Gal(b1-3)GlcNAc(b1-3)]Gal(b1-4)Glc; conditions: glycan notation: IUPAC condensed, linker removed
# Outline: as §1
# [5] = biological target: Fuc(a1-3)[Gal(b1-4)]GlcNAc6S; conditions: glycan notation: IUPAC condensed, linker removed
# Outline: as §1
# [6] = biological target: Fuc(a1-3)[Gal3S(b1-4)]GlcNAc; conditions: glycan notation: IUPAC condensed, linker removed
# Outline: as §1
# [7] = biological target: Gal(a1-3)Gal(b1-4)[Fuc(a1-3)]GlcNAc(b1-2)Man(a1-3)[Gal(a1-3)Gal(b1-4)[Fuc(a1-3)]GlcNAc(b1-2)Man(a1-6)]Man(b1-4)GlcNAc(b1-4)GlcNAc; conditions: glycan notation: IUPAC condensed, linker removed
# Outline: as §1
# [8] = biological target: Gal(b1-3)GalNAc(b1-4)Gal(b1-4)Glc; conditions: glycan notation: IUPAC condensed, linker removed
# Outline: as §1
# [9] = biological target: Gal(b1-4)GlcNAc(b1-3)Gal(b1-4)Glc; conditions: glycan notation: IUPAC condensed, linker removed
# Outline: as §1
# [10] = biological target: Gal3S(b1-4)[Fuc(a1-3)]Glc6S; conditions: glycan notation: IUPAC condensed, linker removed
# Outline: as §1
# [11] = biological target: Gal3S4S(b1-4)GlcNAc; conditions: glycan notation: IUPAC condensed, linker removed
# Outline: as §1
# [12] = biological target: Gal3S6S(b1-4)GlcNAc6S; conditions: glycan notation: IUPAC condensed, linker removed
# Outline: as §1
# [13] = biological target: Gal4S6S(b1-4)GlcNAc; conditions: glycan notation: IUPAC condensed, linker removed
# Outline: as §1
# [14] = biological target: Gal6S(b1-4)Glc6S; conditions: glycan notation: IUPAC condensed, linker removed
# Outline: as §1
# [15] = biological target: Gal6S(b1-4)GlcNAc; conditions: glycan notation: IUPAC condensed, linker removed
# Outline: as §1
# [16] = biological target: Gal6S(b1-4)GlcNAc6S; conditions: glycan notation: IUPAC condensed, linker removed
# Outline: as §1
# [17] = biological target: GalNAc(b1-3)GalNAc; conditions: glycan notation: IUPAC condensed, linker removed
# Outline: as §1
# [18] = biological target: GlcNAc(a1-4)Gal(b1-4)GlcNAc(b1-3)Gal(b1-4)[Fuc(a1-3)]GlcNAc(b1-3)Gal(b1-4)[Fuc(a1-3)]GlcNAc; conditions: glycan notation: IUPAC condensed, linker removed
# Outline: as §1
# [19] = biological target: GlcNAc(a1-6)Gal(b1-4)GlcNAc; conditions: glycan notation: IUPAC condensed, linker removed
# Outline: as §1
# [20] = biological target: GlcNAc(b1-3)Gal(b1-4)Glc; conditions: glycan notation: IUPAC condensed, linker removed
# Outline: as §1
# [21] = biological target: GlcNAc(b1-4)[GlcNAc(b1-6)]GalNAc; conditions: glycan notation: IUPAC condensed, linker removed
# Outline: as §1
# [22] = biological target: Man(a1-3)[Man(a1-6)]Man(a1-6)[Man(a1-3)]Man; conditions: glycan notation: IUPAC condensed, linker removed
# Outline: as §1
# [23] = biological target: Neu5Ac(a2-3)Gal(b1-4)[Fuc(a1-3)]GlcNAc(b1-3)GalNAc; conditions: glycan notation: IUPAC condensed, linker removed
# Outline: as §1
# [24] = biological target: Neu5Ac(a2-3)[GalNAc(b1-4)]Gal(b1-4)Glc; conditions: glycan notation: IUPAC condensed, linker removed
# Outline: as §1
# [25] = biological target: Neu5Ac(a2-6)Gal(b1-4)GlcNAc; conditions: glycan notation: IUPAC condensed, linker removed
# Outline: as §1
# [26] = biological target: Neu5Ac(a2-6)Gal(b1-4)GlcNAc(b1-2)Man(a1-6)Man(b1-4)GlcNAc(b1-4)GlcNAc; conditions: glycan notation: IUPAC condensed, linker removed
# Outline: as §1
# [27] = biological target: GalNAc(b1-4)GlcNAc6S; conditions: glycan notation: IUPAC condensed, linker removed; mutation: H59Q
# Outline: as §1
# [28] = biological target: GlcA(b1-6)Gal; conditions: glycan notation: IUPAC condensed, linker removed; mutation: H59Q
# Outline: as §1
# [29] = biological target: GlcA3S(b1-3)Gal(b1-4)GlcNAc(b1-2)Man; conditions: glycan notation: IUPAC condensed, linker removed; mutation: H59Q
# Outline: as §1
# [30] = biological target: GlcA3S(b1-3)Gal(b1-4)GlcNAc(b1-3)Gal(b1-4)Glc; conditions: glycan notation: IUPAC condensed, linker removed; mutation: H59Q
# Outline: as §1
# [31] = biological target: GlcNAc(a1-4)Gal(b1-4)GlcNAc(b1-3)Gal(b1-4)Glc; conditions: glycan notation: IUPAC condensed, linker removed; mutation: H59Q
# Outline: as §1
# [32] = biological target: GlcNAc(b1-2)Man(a1-3)[GlcNAc(b1-2)Man(a1-6)]Man(b1-4)GlcNAc(b1-4)[Fuc(a1-6)]GlcNAc; conditions: glycan notation: IUPAC condensed, linker removed; mutation: H59Q
# Outline: as §1
# [33] = biological target: GlcNAc(b1-2)[GlcNAc(b1-4)]Man(a1-3)[GlcNAc(b1-4)][GlcNAc(b1-2)Man(a1-6)]Man(b1-4)GlcNAc(b1-4)GlcNAc; conditions: glycan notation: IUPAC condensed, linker removed; mutation: H59Q
# Outline: as §1
# [34] = biological target: Man(a1-2)Man(a1-3)[Man(a1-6)]Man(a1-6)[Man(a1-2)Man(a1-3)]Man(b1-4)GlcNAc(b1-4)GlcNAc; conditions: glycan notation: IUPAC condensed, linker removed; mutation: H59Q
# Outline: as §1
# [35] = biological target: Man(a1-3)[Man(a1-6)]Man(b1-4)GlcNAc(b1-4)GlcNAc; conditions: glycan notation: IUPAC condensed, linker removed; mutation: H59Q
# Outline: as §1
# [36] = biological target: Neu5Ac(a2-3)Gal(b1-3)GalNAc6S; conditions: glycan notation: IUPAC condensed, linker removed; mutation: H59Q
# Outline: as §1
# [37] = biological target: Neu5Ac(a2-3)Gal(b1-3)GlcNAc(b1-2)Man(a1-3)[GlcNAc(b1-4)][Neu5Ac(a2-3)Gal(b1-3)GlcNAc(b1-2)Man(a1-6)]Man(b1-4)GlcNAc(b1-4)GlcNAc; conditions: glycan notation: IUPAC condensed, linker removed; mutation: H59Q
# Outline: as §1
# [38] = biological target: Neu5Ac(a2-3)Gal(b1-4)GlcNAc(b1-2)Man; conditions: glycan notation: IUPAC condensed, linker removed; mutation: H59Q
# Outline: as §1
# [39] = biological target: Neu5Ac(a2-3)Gal(b1-4)GlcNAc(b1-2)[Neu5Ac(a2-3)Gal(b1-4)GlcNAc(b1-4)]Man(a1-3)[GlcNAc(b1-4)][Neu5Ac(a2-3)Gal(b1-4)GlcNAc(b1-4)Man(a1-6)]Man(b1-4)GlcNAc(b1-4)GlcNAc; conditions: glycan notation: IUPAC condensed, linker removed; mutation: H59Q
# Outline: as §1
# [40] = biological target: Neu5Ac(a2-3)Gal(b1-4)GlcNAc(b1-3)GalNAc; conditions: glycan notation: IUPAC condensed, linker removed; mutation: H59Q
# Outline: as §1
# [41] = biological target: Neu5Ac(a2-3)[GalNAc(b1-4)]Gal(b1-4)GlcNAc(b1-3)GalNAc; conditions: glycan notation: IUPAC condensed, linker removed; mutation: H59Q
# Outline: as §1
# [42] = biological target: Neu5Ac(a2-6)Gal(b1-4)GlcNAc(b1-2)Man(a1-3)[Man(a1-6)]Man(b1-4)GlcNAc(b1-4)GlcNAc; conditions: glycan notation: IUPAC condensed, linker removed; mutation: H59Q
# Outline: as §1
# [43] = biological target: Neu5Ac(a2-6)GalNAc(b1-4)GlcNAc; conditions: glycan notation: IUPAC condensed, linker removed; mutation: H59Q
# Outline: as §1
# [44] = biological target: Neu5Ac(a2-8)Neu5Ac(a2-3)Gal(b1-3)GalNAc(b1-4)[Neu5Ac(a2-8)Neu5Ac(a2-3)]Gal(b1-4)Glc; conditions: glycan notation: IUPAC condensed, linker removed; mutation: H59Q
# Outline: as §1
# [45] = biological target: Neu5Gc(a2-6)GalNAc; conditions: glycan notation: IUPAC condensed, linker removed; mutation: H59Q
# Outline: as §1
# [46] = biological target: Neu5Gc(a2-8)Neu5Gc(a2-6)Gal(b1-4)GlcNAc; conditions: glycan notation: IUPAC condensed, linker removed; mutation: H59Q
# Outline: as §1
# [47] = biological target: Neu5Gc(b2-6)Gal(b1-4)GlcNAc; conditions: glycan notation: IUPAC condensed, linker removed; mutation: H59Q
# Outline: as §1
binder,measurement,setting,value
"Pp2-A2 (Arabidopsis thaliana), Q07098 (protein) MPSNGDLDRQIEQLMECKPLSEADVRTLCDQARAILVEEYNVQPVKCPVTVCGDIHGQFYDLIELFRIGGNAPDTNYLFMGDYVDRGYYSVETVSLLVALKVRYRDRLTILRGNHESRQITQVYGFYDECLRKYGNANVWKYFTDLFDYLPLTALIESQVFCLHGGLSPSLDTLDNIRSLDRIQEVPHEGPMCDLLWSDPDDRCGWGISPRGAGYTFGQDIAAQFNHNNGLSLISRAHQLVMEGFNWCQDKNVVTVFSAPNYCYRCGNMAAILEIGENMEQNFLQFDPAPRQVEPDTTRKTPDYFL",glycan array binding signal (z-score),[1],2.08
same,glycan array binding signal (z-score),[2],-0.404
same,glycan array binding signal (z-score),[3],0.21
same,glycan array binding signal (z-score),[4],-0.662
same,glycan array binding signal (z-score),[5],0.633
same,glycan array binding signal (z-score),[6],-0.461
same,glycan array binding signal (z-score),[7],-0.298
same,glycan array binding signal (z-score),[8],-0.181
same,glycan array binding signal (z-score),[9],-0.032
same,glycan array binding signal (z-score),[10],4.36
same,glycan array binding signal (z-score),[11],6.14
same,glycan array binding signal (z-score),[12],4.5
same,glycan array binding signal (z-score),[13],4.54
same,glycan array binding signal (z-score),[14],4.11
same,glycan array binding signal (z-score),[15],-0.117
same,glycan array binding signal (z-score),[16],2.28
same,glycan array binding signal (z-score),[17],-0.683
same,glycan array binding signal (z-score),[18],5.17
same,glycan array binding signal (z-score),[19],-0.835
same,glycan array binding signal (z-score),[20],-0.721
same,glycan array binding signal (z-score),[21],-0.771
same,glycan array binding signal (z-score),[22],0.061
same,glycan array binding signal (z-score),[23],4.64
same,glycan array binding signal (z-score),[24],-0.213
same,glycan array binding signal (z-score),[25],-0.266
same,glycan array binding signal (z-score),[26],-0.465
"rAAL-H59Q (Agrocybe aegerita), Q6WY08 (protein) MQGVNIYNISAGTSVDLAAPVTTGDIVTFFSSALNLNAGAGNPNNTTLNLFAENGAYLLQIAFRLQENVIIFNSRQPDGPWLVEQRVSDVANQFAGIDGKAMVTVFDHGDKYQVVINEKTVIQYTKQISGLTLSLSYNATEETSIFSTVVEAVTYTGLALEHHHHHH",glycan array binding signal (z-score),[16]; mutation: H59Q,-0.14
same,glycan array binding signal (z-score),[27],-0.023
same,glycan array binding signal (z-score),[28],-0.064
same,glycan array binding signal (z-score),[29],19.6
same,glycan array binding signal (z-score),[30],12.1
same,glycan array binding signal (z-score),[31],-0.059
same,glycan array binding signal (z-score),[32],-0.07
same,glycan array binding signal (z-score),[33],-0.055
same,glycan array binding signal (z-score),[34],-0.093
same,glycan array binding signal (z-score),[35],-0.085
same,glycan array binding signal (z-score),[36],-0.117
same,glycan array binding signal (z-score),[37],-0.066
same,glycan array binding signal (z-score),[38],-0.03
same,glycan array binding signal (z-score),[39],-0.016
same,glycan array binding signal (z-score),[40],-0.092
same,glycan array binding signal (z-score),[23]; mutation: H59Q,0.246
same,glycan array binding signal (z-score),[41],-0.084
same,glycan array binding signal (z-score),[42],0.009
same,glycan array binding signal (z-score),[43],-0.112
same,glycan array binding signal (z-score),[44],-0.103
same,glycan array binding signal (z-score),[45],-0.145
same,glycan array binding signal (z-score),[46],-0.072
same,glycan array binding signal (z-score),[47],-0.027
